Test results published in PubChem BioAssay AID1159580 (chemical genetic matrix, 2015).
Where “and” joins values, the source holds several entries; their conditions need not be identical. Equal values may be shown once. Screen size: about 5,500 compounds; about 2,000 (36%) were called active. Another 18% or so got no clear call; they are omitted. No stated cut-off is given here; in the data, active means normalized growth mostly below about 0.91 (no sharp cut-off); inconclusive means no clear call, values can overlap the other calls; inactive means mostly above about 0.92. Some of the results follow.

Assay: chemical genetic growth profiling, strain panel (AID 1159580);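 further: tested at 20 µM; growth read once vehicle control cultures reached saturation at 30 °C; 1 = growth at the plate median or of vehicle wells; lower values mean less growth of the strain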
Conditions: S. cerevisiae deletion strains, growth OD

Measured: normalized growth

CC1(C)C2CC[C@]3(C)C(C(=O)C=C4[C@@H]5C[C@@](C)(C(=O)O)CC[C@]5(C)CC[C@]43C)[C@@]2(C)CC[C@@H]1OC(=O)CCC(=O)O (stereo partly drawn)
inactive: locus YAL021C, strain ccr4, hits give low values 0.968 | locus YAL026C, strain drs2, hits give low values 0.981 | locus YAL030W, strain snc1, hits give low values 1 | locus YBL061C, strain skt5, hits give low values 0.99 | locus YBR009C, strain hhf1, hits give low values 1 | locus YBR021W, strain FUR4, hits give low values 0.981 | locus YBR023C, strain chs3, hits give low values 0.983 | locus YBR171W, strain sec66, hits give low values 0.975 | locus YBR229C, strain ROT2, hits give low values 1 | locus YBR231C, strain swc5, hits give low values 0.996 | locus YBR279W, strain paf1, hits give low values 0.976 | locus YCL011C, strain gbp2, hits give low values 0.963 | locus YCL016C, strain dcc1, hits give low values 0.979 | locus YCL029C, strain bik1, hits give low values 0.973 | locus YCL069W, strain vba3, hits give low values 1.02 | locus YCR088W, strain abp1, hits give low values 0.985 | locus YDL005C, strain med2, hits give low values 0.994 | locus YDL035C, strain GPR1, hits give low values 0.968 | locus YDL040C, strain nat1, hits give low values 0.988 | locus YDL074C, strain BRE1, hits give low values 1.02 | locus YDL101C, strain DUN1, hits give low values 1 | locus YDL134C, strain PPH21, hits give low values 0.966 | locus YDL185W, strain tfp1, hits give low values 0.958 | locus YDL192W, strain arf1, hits give low values 0.989 | locus YDR001C, strain nth1, hits give low values 0.983 | locus YDR069C, strain doa4, hits give low values 0.938 | locus YDR101C, strain arx1, hits give low values 0.994 | locus YDR137W, strain rgp1, hits give low values 0.911 | locus YDR159W, strain sac3, hits give low values 0.909 | locus YDR162C, strain NBP2, hits give low values 0.954 | locus YDR195W, strain ref2 1 | locus YDR297W, strain sur2, hits give low values 0.995 | locus YDR318W, strain mcm21, hits give low values 0.972 | locus YDR334W, strain swr1, hits give low values 0.991 | locus YDR335W, strain msn5, hits give low values 0.979 | locus YDR388W, hits give low values 1 | locus YDR392W, strain spt3, hits give low values 0.873 | locus YDR502C, strain sam2, hits give low values 0.99 | locus YEL003W, strain gim4, hits give low values 0.992 | locus YEL037C, strain rad23, hits give low values 0.986 | locus YEL061C, strain CIN8 (second series), hits give low values 0.988 | locus YEL061C, strain CIN8, hits give low values 0.999 | locus YER015W, strain faa2, hits give low values 0.989 | locus YER016W, strain bim1, hits give low values 0.975 | locus YER110C, hits give low values 0.982 | locus YER111C, strain swi4, hits give low values 0.968 | locus YER155C, strain BEM2 (second series), hits give low values 1.02 | locus YER155C, strain BEM2, hits give low values 1 | locus YER167W, strain BCK2, hits give low values 0.99 | locus YFR010W, strain ubp6, hits give low values 1.01 | locus YGL078C, strain dbp3, hits give low values 0.98 | locus YGL086W, strain mad1, hits give low values 0.999 | locus YGL167C, strain pmr1, hits give low values 0.987 | locus YGL173C, strain kem1, hits give low values 0.999 | locus YGL227W, strain vid30, hits give low values 0.982 | locus YGL240W, strain doc1, hits give low values 0.992 | locus YGL248W, strain PDE1, hits give low values 1.02 | locus YGL253W, strain hxk2, hits give low values 0.963 | locus YGR078C, strain PAC10, hits give low values 1.03 | locus YGR135W, strain pre9, hits give low values 0.96 | locus YGR229C, strain SMI1, hits give low values 0.999 | locus YGR252W, strain gcn5, hits give low values 1.04 | locus YHR013C, strain ard1, hits give low values 0.995 | locus YHR027C, strain rpn1, hits give low values 1 | locus YHR030C, strain SLT2, hits give low values 0.984 and 1.06 | locus YHR079C, strain IRE1 (second series), hits give low values 0.979 | locus YHR079C, strain IRE1, hits give low values 1.08 | locus YHR094C, strain hxt1, hits give low values 0.987 | locus YHR129C, strain ARP1, hits give low values 0.991 | locus YHR142W, strain chs7, hits give low values 0.955 | locus YHR200W, strain rpn10, hits give low values 0.958 | locus YIL066C, strain RNR3, hits give low values 0.983 | locus YIL073C, strain SPO22, hits give low values 0.91 | locus YIL125W, strain kgd1, hits give low values 1 | locus YIR030C, strain dcg1, hits give low values 0.98 | locus YJL092W, strain hpr5, hits give low values 1 | locus YJL095W, strain BCK1 (second series), hits give low values 1 | locus YJL095W, strain BCK1, hits give low values 1.03 | locus YJL115W, strain asf1, hits give low values 0.983 | locus YJL129C, strain trk1, hits give low values 0.936 | locus YJL134W, strain LCB3, hits give low values 0.99 | locus YJL154C, strain vps35, hits give low values 0.987 | locus YJL164C, strain tpk1, hits give low values 0.982 | locus YJL166W, strain qcr8, hits give low values 0.999 | locus YJL168C, strain set2, hits give low values 0.997 | locus YJL187C, strain SWE1 (second series), hits give low values 1.02 | locus YJR043C, strain POL32, hits give low values 1.01 | locus YJR066W, strain TOR1, hits give low values 1.01
